PubChem BioAssay (NCATS)
Results filed as inconclusive are left out. A number with no mark means an inactive call. The source made the active and inactive calls. Calls come from the whole dose curve; as a rule, active = well fitted inhibition curve with a large enough effect; inconclusive = small, poorly fitted or top-dose-only effect; inactive = flat fitted curve, though single readings scatter.

Test system: Zika virus NS2B-NS3 protease
Experiment: Primary screen GU AMC qHTS for Zika virus inhibitors (AID 1347154); note: nearly all actives have a fitted effect of over 70% in size;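 for activity change, negative = inhibition: 0% = no-inhibitor control and -100% = no-enzyme control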
Settings: Zika NS2B-NS3 unlinked protease, AMC fluorogenic substrate; series mostly up to 54.1 µM; activity change, negative = inhibition: at the top concentration
Description: Avindra Nath, Ph.D., National Institute of Neurological Disorders and Stroke (NINDS), Bethesda, MD
Radhakrishnan Padmanabhan, Ph.D., Georgetown University (GU), Washington D.C.
Zika Virus causes congenital defects, including microcephaly and is associated with Guillain-Barre syndrome, eningoencephalitis and myelitis in infected adult. […] Using a target-based approach, we hope to establish a screening paradigm to uncover novel, cell-active NS2B-NS3 protease (Zika Virus) specific inhibitors from NCATS' collection of small molecules using qHTS.
Early Translation Branch (ETB)
National Center for Advancing Translational Sciences (NCATS), Rockville, MD
National Institute of Health (NIH), Bethesda, Maryland
Padmanabhan lab provided the NS2B hydrophilic domain and NS3 protease domain in a noncovalent complex used for the unlinked assay. Control compound aprotinin is obtained from Thermo Scientific (#78432; Waltham, Massachusetts). NS2B-NS3 AMC substrate (Bz-Nle-Lys-Arg-Arg-AMC; Nle-KRR-AMC) purchased from Bachem (#I-1995; Torrance, CA). Ac-VKTGKR-AMC purchased from Genscript or Bachem, Ac-FAAGKR-AMC purchased from Genscript, Ac-GLVKRR-AMC purchased from Genscript, Ac-LKKR-AMC purchased from Genscript.
GU AMC unlinked NS2B-NS3 protease qHTS protocol
Briefly, 3 microL of Zika virus unlinked NS2B-NS3 protease (25 nM for linked final concentration), in assay buffer (10 mM Tris-HCl pH 8.0 with 0.01% Tween 20) was dispensed into a 1,536-well solid-bottom black plate (Greiner Bio One, Monroe, NC). […] Plates were then read immediately on a ViewLux High-throughput CCD imager (PerkinElmer, Waltham, MA) equipped with standard UV fluorescence optics (340(30) nm excitation, 450(20) nm emission) then incubated (room temperature, protected from light) for 15 minutes (~20% conversion). The change in fluorescence intensity over the 15-minute reaction period was normalized against no-inhibitor and no-enzyme controls and the resulting percent inhibition data were fitted to a 4-parameter Hill equation. Aprotinin was used as the intraplate control.
Potency is the fitted concentration of half-maximal effect.

| Structure (SMILES) | activity change, negative = inhibition | Potency |
| --- | --- | --- |
| CC1Sc2c(C(=O)O)c(=O)c3cc(F)c(N4CCNCC4)cc3n21 (stereo not given) | -11.2% |  |
| NC(=O)CN1CCCC1=O | -1.94% |  |
| c1cc2c(c(N3CCNCC3)c1)OCCO2 |  | inactive |
| O=c1n(Cl)c(=O)n(Cl)c(=O)n1Cl | -2.28% |  |
| Sc1ccccc1Cl | -0.645% |  |
| CN(C)C(=O)Oc1cc(OC(=O)N(C)C)cc(C(O)CNC(C)(C)C)c1 (stereo not given) | -3.84% |  |
| c1ccc2nc(N3CCNCC3)ccc2c1 | -15.1% |  |
| CCOC(=O)NC(C)(C)Cc1ccc(Cl)cc1 | -5.58% |  |
| C[C@]12Cc3nonc3C[C@@H]1CC[C@@H]1[C@@H]2CC[C@@]2(C)[C@H]1CC[C@]2(C)O | -5.33% |  |
| Cc1nc2ccccc2c(=O)n1-c1ccccc1Cl | -0.954% [at 104 µM] |  |
| Cc1ncc2n1-c1ccc(Cl)cc1C(c1ccccc1F)=NC2 | -1.08% |  |
| CC1N=C(N)OC1c1ccccc1 (stereo not given) | 1.37% [at 104 µM] |  |
| O=C(CCl)c1ccc(Cl)cc1Cl | 0.595% |  |
| CN(C)CCc1c[nH]c2ccccc12 | -1.19% [at 194 µM] |  |
| CCOP(=S)(OCC)O/N=C(\C#N)c1ccccc1 | 2.66% |  |
| COc1cc(C[C@@H](C)N)c(OC)cc1C | 7.39% [at 104 µM] |  |
| C#C[C@]1(O)C=C[C@H]2[C@@H]3CCC4=CC(=O)CC[C@@H]4[C@H]3CC[C@@]21CC | -1.67% |  |
| CCOC(=O)C(c1c(O)c2ccccc2oc1=O)c1c(O)c2ccccc2oc1=O | 4.75% |  |
| CNC(=O)Oc1cccc2ccccc12 | -14.3% |  |
| CCNc1nc(Cl)nc(NCC)n1 | 0.601% |  |

| Structure (SMILES) | activity change, negative = inhibition | Potency |
| --- | --- | --- |
| Cc1c(Cl)c(=O)oc2cc(OP(=O)(OCCCl)OCCCl)ccc12 |  | 14.4 µM (active) |
| CCc1cc(OC)c(C[C@H](C)N)cc1OC | -0.715% [at 104 µM] |  |
| COC(=O)C1=CCCN(C)C1 |  | inactive |
| CN1[C@@H]2CC[C@H]1CC(OC(=O)c1cc(Cl)cc(Cl)c1)C2 (stereo not given in full) |  | inactive |
| CC[C@H]1C[C@@H]2C[C@H]3c4[nH]c5ccc(OC)cc5c4CCN(C2)[C@@H]13 | -10.4% [at 104 µM] |  |
| O=C(CBr)Nc1ccc(Cl)cc1C(=O)c1ccccc1F | -6.53% |  |
| O=C(N[C@H]1N=C(c2ccccc2F)c2cccc3c2N(CC3)C1=O)c1cc2ccccc2[nH]1 | -13.4% |  |
| C[C@]12C=CC(=O)C=C1CC[C@@H]1[C@@H]2CC[C@@]2(C)[C@H]1CC[C@]2(C)O | -2.86% |  |
| CCC1(CC)C(=O)NC(=O)NC1=O | -1.85% |  |
| O=C1NCN(c2ccccc2)C12CCN(CCCOc1ccc(F)cc1)CC2 |  | inactive |
| COc1ccc2[nH]cc(CCN(C(C)C)C(C)C)c2c1 | 1.77% [at 104 µM] |  |
| COP(=O)(OC)C(O)C(Cl)(Cl)Cl (stereo not given) | -0.777% |  |
| CC(CC(C(N)=O)(c1ccccc1)c1ccccc1)N(C)C (stereo not given) | 4% |  |
| CC(C)=CCN1CC[C@@]2(C)c3cc(O)ccc3C[C@@H]1[C@@H]2C | -2.26% [at 104 µM] |  |
| CN(C)C(=S)SSC(=S)N(C)C | -2.04% |  |
| CNC(C)Cc1ccccc1OC (stereo not given) | 4.3% |  |
| C[C@H](CN1CCOCC1)C(C(=O)N1CCCC1)(c1ccccc1)c1ccccc1 | -4.02% [at 104 µM] |  |
| Cc1cccc(Cc2cnc[nH]2)c1C | 1.44% |  |
| O=C(CCCCl)c1ccc(F)cc1 | -7.59% |  |
| CNC(=O)NC(O)C(Cl)(Cl)Cl (stereo not given) | -0.312% |  |
